Test results from PubChem BioAssay (Tox21).
Records with an inconclusive call do not appear. The source made the active and inactive calls. Unless noted, calls follow the shape of the full dose curve.

Tests used:
[1] = qHTS assay to identify small molecule antagonists of the vitamin D receptor (VDR) signaling pathway - cell viability counter screen (AID 743225; active = well fitted curve in the direction sought with a large enough effect in the repeat runs; an effect the other way counts as inactive or inconclusive; also: nearly all actives have a fitted effect of over 50% in size)
In short: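 In this counter screen, VDR-bla HEK 293T cells receive test compound plus 3 nM final calcitriol for 16 h at 37C. Room-temperature steps of 2 h with the beta-lactamase substrate, then 30 min with CellTiter-Glo, precede the luminescence read.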

[2] = qHTS assay to identify small molecule agonists of the NFkB signaling pathway (AID 1159509; active = well fitted curve in the direction sought with a large enough effect in the signal ratio in the repeat runs, not every such curve was filed as active; the % refers to the signal ratio; also: series mostly up to about 61 µM)
In short: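 NFkB-bla ME-180 cells carry a beta-lactamase reporter under an NF-kB response element. They were plated overnight, then exposed to compounds for 5 h at 37 C. Read-out is LiveBLAzer FRET after 1.5 hr at room temperature (405 nm excitation; 460/530 nm emission).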

[3] = qHTS assay to identify small molecule agonists of the NFkB signaling pathway - cell viability counter screen (AID 1159515); also: series mostly up to about 61 µM; nearly all actives have a fitted effect of over 55% in size
In short: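 NFkB-bla ME-180 cells, 2,000/well, were plated overnight at 37 C, 5% CO2, then exposed to compounds in DMSO for 5 hr. After the bla FRET read, CellTiter-Glo was added to the same wells; luminescence was read after 30 min at room temperature.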

[4] = qHTS assay to identify small molecule agonists of the endoplasmic reticulum stress response signaling pathway (AID 1159516; active = well fitted activation curve with a large enough effect in the signal ratio in the repeat runs, not every such curve was filed as active; the % refers to the signal ratio)
In short: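 CellSensor ESRE-bla HeLa cells, carrying a beta-lactamase reporter driven by the ER stress response element, were plated overnight and exposed to compounds for 5 hr at 37 C. Reporter activity was read as FRET substrate fluorescence after 2 hr at room temperature.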

[5] = qHTS assay to identify small molecule agonists of the endoplasmic reticulum stress response signaling pathway - cell viability counter screen (AID 1159517); also: series mostly up to about 61 µM; nearly all actives have a fitted effect of over 50% in size
In short: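 CellTiter-Glo was added to wells already read for beta-lactamase FRET, and luminescence was recorded 30 min later. Cells: ESRE-bla HeLa, 1,500 per well, compound exposure 5 hr at 37 C.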

[6] = qHTS assay to identify small molecule antagonists of the retinoid-related orphan receptor gamma (ROR-gamma) signaling pathway - cell viability counter screen (AID 1159520; active = well fitted curve in the direction sought with a large enough effect in the repeat runs; an effect the other way counts as inactive or inconclusive; also: nearly all actives have a fitted effect of over 50% in size)
In short: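 Tet-on ROR gamma CHO cells (1,000/well) were plated 4 hr, given compounds in DMSO for 2 hr at 37 C, then induced with 1 uM final doxycycline for 16 hr. Viability was read as ATP by CellTiter-Glo luminescence after 30 min.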

[7] = qHTS assay to identify small molecule agonists of the AP-1 signaling pathway - cell viability counter screen (AID 1159525); also: nearly all actives have a fitted effect of over 55% in size
In short: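 ME-180 AP-1-bla, 2500 cells/well, Opti-MEM + 0.5% dialyzed FBS; overnight 37 °C; cpd 15-pt titration, 5 h 37 °C; CellTiter-Glo 30 min RT; luminescence read; normalised to TOAB and DMSO controls.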

[8] = qHTS assay to identify small molecule agonists of the AP-1 signaling pathway (AID 1159526)
[9] = target: Retinoic acid receptor RXR-alpha (Homo sapiens) (UniProt P19793); experiment: qHTS assay to identify small molecule agonists of the RXR signaling pathway (AID 1159527); also: nearly all actives have a fitted effect of over 35% in size
In short: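 Fluorescence ratio readout (460 vs 530 nm) from GeneBLAzer RXR-alpha HEK 293T cells after 16 hr compound treatment; cells seeded 5 hr beforehand in low-serum, charcoal-stripped medium.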

[10] = target: Nuclear receptor ROR-gamma (Homo sapiens) (UniProt P51449); experiment: qHTS assay to identify small molecule antagonists of the retinoid-related orphan receptor gamma (ROR-gamma) signaling pathway (AID 1159521; active = well fitted curve in the direction sought with a large enough effect in the repeat runs; an effect the other way counts as inactive or inconclusive;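 also: CHO cells with doxycycline inducible ROR-gamma driving an RORE luciferase reporter; top concentration of the series differs between compounds; nearly all actives have a fitted effect of over 50% in size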)
In short: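 Screening format: cell-based luciferase reporter in CHO cells with doxycycline-inducible RORγ. Compound pre-exposure lasts 2 h, doxycycline is 1 uM final, induction runs 16 h at 37 C, and ONE-Glo luminescence is read.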

Measured: Potency

Sequence of Retinoic acid receptor RXR-alpha (Homo sapiens) (P19793 whole entry, looked up): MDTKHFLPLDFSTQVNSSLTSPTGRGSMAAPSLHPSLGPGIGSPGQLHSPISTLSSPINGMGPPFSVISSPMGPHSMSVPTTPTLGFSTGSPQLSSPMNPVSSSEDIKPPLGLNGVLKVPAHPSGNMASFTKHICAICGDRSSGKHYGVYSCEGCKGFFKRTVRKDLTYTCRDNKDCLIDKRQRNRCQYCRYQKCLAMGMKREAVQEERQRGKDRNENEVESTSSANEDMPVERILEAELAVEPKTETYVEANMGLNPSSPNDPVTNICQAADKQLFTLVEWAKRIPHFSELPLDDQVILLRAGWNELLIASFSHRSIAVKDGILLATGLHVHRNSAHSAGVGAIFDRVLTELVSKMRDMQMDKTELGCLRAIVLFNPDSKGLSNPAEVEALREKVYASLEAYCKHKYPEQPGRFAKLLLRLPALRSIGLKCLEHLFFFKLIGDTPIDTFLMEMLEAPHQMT

Nc1ccc(Cl)cc1[N+](=O)[O-]
not listed: [9] | [10]
inactive: all other assays above

CC(=O)[C@H]1CC[C@H]2[C@@H]3C=CC4=CC(=O)CC[C@@]4(C)[C@@H]3CC[C@]12C
not listed: [9] | [10]
inactive: all other assays above

CCCC1C(CC)=CC(CC)=CN1c1ccccc1 (centres undefined)
not listed: [1] | [7] | [10]
inactive: all other assays above

Nc1ccc(S(=O)(=O)O)cc1
not listed: [9] | [10]
inactive: all other assays above

Cc1ccc(S(=O)(=O)NC2CCCCC2)cc1
not listed: [9] | [10]
inactive: all other assays above

CSc1ccc(Oc2ccc(S(N)(=O)=O)cc2CN(C)C)cc1C
inactive: [2] | [3] | [4] | [5] | [6] | [8]

Cc1ccc(Nc2nccc(N(C)c3ccc4c(C)n(C)nc4c3)n2)cc1S(N)(=O)=O
not listed: [9] | [10]
inactive: all other assays above

CC(C)=CC=O
not listed: [9] | [10]
inactive: all other assays above

C=CCOC(=O)/C=C\C(=O)OCC=C
not listed: [9] | [10]
inactive: all other assays above

CC1C2CC(CC2C2CCCC(O)C2)C1(C)C (centres undefined)
inactive: [2] | [3] | [4] | [5] | [10]
